The list is not random: actives were taken first. Their share in the collection is about 1.9%.
BRCT PPI red: qHTS Assay for Inhibitors of BRCT-Phosphoprotein Interaction (Red Fluorophore); BRCT-phosphopeptide binding, red fluorescence polarization; Potency, µM (doses to about 76.9 µM), for the others: at the top dose activity change, negative = inhibition, most hits filed as inhibitors; hit rate 0.03% among 75,000; note: % is set by controls: 0 for no effect and ±100 for the full control effect
Target sequence (P38398 whole entry, looked up): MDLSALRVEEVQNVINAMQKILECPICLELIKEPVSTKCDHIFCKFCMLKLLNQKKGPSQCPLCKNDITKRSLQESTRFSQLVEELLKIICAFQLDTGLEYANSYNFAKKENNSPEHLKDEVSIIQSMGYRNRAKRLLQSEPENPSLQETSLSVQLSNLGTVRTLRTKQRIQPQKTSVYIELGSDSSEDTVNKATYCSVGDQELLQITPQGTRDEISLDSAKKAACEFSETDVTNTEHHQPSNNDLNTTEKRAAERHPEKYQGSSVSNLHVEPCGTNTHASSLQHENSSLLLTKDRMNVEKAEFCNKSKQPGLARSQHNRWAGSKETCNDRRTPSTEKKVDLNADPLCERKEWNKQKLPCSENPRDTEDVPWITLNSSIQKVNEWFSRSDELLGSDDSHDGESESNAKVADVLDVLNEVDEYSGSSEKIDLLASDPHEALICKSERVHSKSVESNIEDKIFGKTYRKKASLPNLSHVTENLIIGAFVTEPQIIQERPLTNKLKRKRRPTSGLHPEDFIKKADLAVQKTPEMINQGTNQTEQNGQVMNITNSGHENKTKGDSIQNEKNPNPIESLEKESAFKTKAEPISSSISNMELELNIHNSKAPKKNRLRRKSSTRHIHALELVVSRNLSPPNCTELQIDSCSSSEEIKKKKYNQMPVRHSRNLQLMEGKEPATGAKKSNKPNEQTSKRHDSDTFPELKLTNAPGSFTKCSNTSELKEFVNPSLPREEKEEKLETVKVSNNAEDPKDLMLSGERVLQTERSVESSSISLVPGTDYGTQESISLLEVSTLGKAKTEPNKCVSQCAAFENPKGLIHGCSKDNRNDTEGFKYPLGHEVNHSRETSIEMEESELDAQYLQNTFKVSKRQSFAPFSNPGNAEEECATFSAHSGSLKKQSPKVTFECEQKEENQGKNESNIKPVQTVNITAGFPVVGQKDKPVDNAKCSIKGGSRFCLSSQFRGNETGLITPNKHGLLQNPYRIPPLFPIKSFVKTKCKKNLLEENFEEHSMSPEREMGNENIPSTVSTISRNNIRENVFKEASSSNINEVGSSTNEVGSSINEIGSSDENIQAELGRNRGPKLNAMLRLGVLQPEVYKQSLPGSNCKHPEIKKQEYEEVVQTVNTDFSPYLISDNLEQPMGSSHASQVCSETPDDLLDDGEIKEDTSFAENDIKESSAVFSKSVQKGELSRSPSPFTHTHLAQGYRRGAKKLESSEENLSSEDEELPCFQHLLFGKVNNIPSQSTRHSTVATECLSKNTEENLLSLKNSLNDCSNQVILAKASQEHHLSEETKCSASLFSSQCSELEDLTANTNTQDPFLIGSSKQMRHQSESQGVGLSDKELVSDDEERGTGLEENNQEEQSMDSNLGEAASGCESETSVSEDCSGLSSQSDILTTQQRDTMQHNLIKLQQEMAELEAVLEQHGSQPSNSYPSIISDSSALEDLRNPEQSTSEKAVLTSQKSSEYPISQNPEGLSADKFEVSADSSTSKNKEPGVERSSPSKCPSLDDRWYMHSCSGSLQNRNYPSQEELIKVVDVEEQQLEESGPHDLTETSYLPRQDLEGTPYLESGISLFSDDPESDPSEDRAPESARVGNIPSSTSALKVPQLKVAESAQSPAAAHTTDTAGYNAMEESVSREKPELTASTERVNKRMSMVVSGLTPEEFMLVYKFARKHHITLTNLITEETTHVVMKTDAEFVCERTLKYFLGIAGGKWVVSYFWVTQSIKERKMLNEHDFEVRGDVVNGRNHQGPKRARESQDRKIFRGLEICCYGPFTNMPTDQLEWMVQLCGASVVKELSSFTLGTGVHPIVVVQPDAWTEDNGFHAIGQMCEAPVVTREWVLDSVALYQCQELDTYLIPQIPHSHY
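Fluorescence polarization: 100 nM His-tagged BRCA1 BRCT with 100 nM TAMRA-labelled phospho-BACH1 decapeptide, phosphate buffer pH 7.3 with 150 mM NaCl, DTT, 0.01% Tween 20; 12 min RT. Binding inhibition seen as FP decrease.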
Hsp90 Hop PPI: qHTS Assay for Disrupters of an Hsp90 Co-Chaperone Interaction. Potency, µM (doses to about 57 µM), without a hit: at the top dose activity change, negative = inhibition. hit rate 0.44% among 71,000. Hsp90 C-terminal peptide / TPR2A (Hop) interaction, human. AlphaScreen TPR2A-His6 binding biotin-Hsp90 C-terminal peptide; active = well fitted curve in either direction with a large enough effect; inconclusive = small, poorly fitted or top-dose-only effect, or another doubt; note: potency is the fitted concentration of half-maximal effect; % is set by controls: 0 for no effect and ±100 for the full control effect
YjeE inh: qHTS Assay for Inhibitors of YjeE. purified YjeE enzyme, qHTS inhibition assay. Potency, µM. hit rate 0.05% among 71,000. AID 605, 2007
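Purified YjeE (10 uM) with BODIPY Texas Red-labeled ADP probe (2 uM); compounds pin-transferred, 15 min at room temperature. Binding inhibition read as decreased fluorescence polarization; ADP titration as control.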
BRCT inh green: qHTS Assay for Inhibitors of BRCT-Phosphoprotein Interaction (Green Fluorophore); Breast cancer type 1 susceptibility protein (Homo sapiens), P38398; BRCA1 BRCT-phosphopeptide binding, green fluorescence polarization; Potency, µM (doses to about 76.9 µM), inactives show top-dose activity change, negative = inhibition, most hits filed as inhibitors; hit rate 0.05% among 75,000; AID 875, 2007;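 note: potency is the fitted concentration of half-maximal effect; plate controls were peptide without protein for full effect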
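Compounds were incubated for 12 min at room temperature with a complex of 100 nM fluorescein-tagged pBACH1 decapeptide and 250 nM His-tagged BRCT protein. Buffer was phosphate pH 7.3 with EDTA, DTT and Tween 20. Disruption of binding lowers the polarization signal.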
DNA Pol III inh: qHTS Assay for Inhibitors of DNA Polymerase III Holoenzyme System. reconstituted DNA polymerase III holoenzyme replication, biochemical. Potency, µM (series often up to 57.1 µM), without a hit: at the top dose activity change, negative = inhibition. hit rate 0.25% among 71,000; note: potency is the fitted concentration of half-maximal effect; % is set by controls: 0 for no effect and ±100 for the full control effect
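Reconstituted *E. coli* holoenzyme (0.35 nM Pol III, 1 nM beta, 154 nM SSB, 2 nM primase) was preincubated with compound for 15 min at RT. Synthesis on 1.4 nM ssM13Gori ran 35 min, then was stopped with PicoGreen/EDTA and read as dsDNA fluorescence.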
15-hLO inh: qHTS Assay for Inhibitors of 15-hLO (15-human lipoxygenase). Polyunsaturated fatty acid lipoxygenase ALOX15 (Homo sapiens), P16050. purified 15hLO-1, xylenol orange hydroperoxide absorbance. Potency, µM (top dose mostly 57.1 µM), without a hit: top-dose activity change, negative = inhibition, usual class: inhibitors. hit rate 1.4% among 74,000. AID 887, 2007; note: potency is the fitted concentration of half-maximal effect; % is set by controls: 0 for no effect and ±100 for the full control effect; nearly all actives have a fitted effect of over 55% in size
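Purified human 15hLO-1 (40 nM final) in 25 mM Hepes pH 7.5, 0.01% Triton X-100 was preincubated with compound 15 min at room temperature, then reacted 6 min with 50 uM arachidonic acid; hydroperoxide detected by Fe-XO, 573/405 nm absorbance ratio.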
* = called active by the depositor; i = inactive; ? = inconclusive; · = no result given; ! = a repeat was not active; [ ] = dose if it differs, or a comment. Unless noted, calls come from the whole dose curve; as a rule, active = well fitted curve in the direction sought with a large enough effect; inconclusive = small, poorly fitted or top-dose-only effect, or another doubt; inactive = no such curve, though single readings can be large; an effect the other way counts as inactive or inconclusive.

SMILES	BRCT PPI red	Hsp90 Hop PPI	YjeE inh	BRCT inh green	DNA Pol III inh	15-hLO inh
O=C(O)CCCC(=O)NCCCCc1ccccc1	0%	2%	i	-1%	2%	-17%
CN1/C(=C\P(=O)(N(C)C)N(C)C)C(C)(C)c2ccccc21	16%	-5%	?	27%	0%	-1%
O=C1C(C=NCCCn2ccnc2)=C(O)c2ccccc21	1%	3.2µM*	i	-2%	-3%[11.4 µM]	10%[11.4 µM]
O=C(OCc1nnc(-c2ccc(Cl)cc2)o1)c1ccc(=O)n(Cc2ccccc2)n1	3%	-2%	i	5%	-2%	20µM*
COc1ccc(-c2coc3cc(O[C@@H]4O[C@@H](CO)[C@@H](O)[C@@H](O)[C@H]4O)cc(O)c3c2=O)cc1	·	1%	i	·	-6%	·
c1ccc2sc(SCSc3nc4ccccc4s3)nc2c1	1%[15.4 µM]	23%[11 µM]	i	-1%[15.4 µM]	-7%[11.4 µM]	-25%[11.4 µM]
O=C(/C=C\c1ccc(O)c(O)c1)OCCc1ccccc1	-4%	?	i	-1%	-2%	0.79µM*
NC(=O)SCC(=O)Nc1ccc(Cl)c(Cl)c1	0%	-2%	i	-1%	4%	?
N#Cc1c(-c2ccco2)c2c([nH]c1=S)CCCC2	-2%	-7%	i	8%	-26%	16µM*
CCOc1ccc2nc(NC(=O)C(NS(=O)(=O)c3cccs3)C(C)C)sc2c1 (configuration not stated)	0%	-7%	i	-3%	1%	3%
O=C(O)[C@H]1CCCC[C@@H]1c1c2ccc(=O)c(O)c-2oc2c(O)c(O)ccc12	-24%[15.4 µM]	?	i	-10%[15.4 µM]	0.32µM*	?
Cc1ccc([N+](=O)[O-])cc1N	-1%	-2%	i	1%	-9%	4%
O=C(O)c1cc(S(=O)(=O)Nc2ccc3oc(=O)sc3c2)ccc1O	1%	-1%	i	0%	-1%	?
COc1ccc(Nc2nc(OC)nc(N3CCN(c4ccc(OC)cc4)CC3)n2)cc1	-1%	-18%	i	-4%	0%	0%
O=c1cc(-c2ccc(O)cc2)oc2cc(O)cc(O)c12	2%	0%	i	1%	-9%	5µM*!
C=CC(C1=CC(=O)C(OC)=CC1=O)c1ccc(OC)cc1 (configuration not stated)	-2%	·	·	-2%	·	7.9µM*
COc1ccccc1N1C(=O)c2ccccc2NC1c1ccncc1 (configuration not stated)	-1%	-3%	i	0%	-4%	20µM*
O=c1[nH]ncc2ccccc12	-1%	-2%	i	0%	-1%	-4%
O=C(C1COc2ccccc2O1)N1CCc2ccccc21 (configuration not stated)	-6%	4%	i	-4%	?	16µM*
COc1cc(/C=C\C(=O)CC(=O)/C=C\c2ccc(O)c(OC)c2)ccc1O	·	-5%	i	·	70%	·
N#C/C(C(N)=O)=c1/ccc2c(c1)N1C3=C(CCCC3)CC3CCCCC31N=2 (configuration not stated)	-1%	?	40µM*	-1%	1%	-17%
CCOc1cc(/C=N/NC(=O)c2cc(-c3cccc(OC)c3)n[nH]2)ccc1O	0%	·	·	1%	·	-21%
C=CC(C)(O)CCCC(C)CCCC(C)CCCC(C)C (configuration not stated)	-1%	16%	i	-4%	-11%	10µM*
O=C1CC(c2ccc(O)c(O)c2)Oc2cc(O)cc(O)c21 (configuration not stated)	19%	·	·	-1%[3.08 µM]	·	10µM*
CCOC(=O)c1cc(C#N)c(N)nc1C	0%	-4%	i	1%	2%	5%
SMILES	BRCT PPI red	Hsp90 Hop PPI	YjeE inh	BRCT inh green	DNA Pol III inh	15-hLO inh
OCCN(CCO)c1nc(N2CCCCC2)c2nc(N(CCO)CCO)nc(N3CCCCC3)c2n1	-3%	-2%	i	40µM*	31%	-11%
O=c1oc2c(CN3CCCCCC3)c(O)ccc2cc1-c1nc2ccccc2[nH]1	2%	5%	i	32µM*	94%	-16%
CN(C)c1nc(N2CCCCC2)nc(N2CCCCC2)n1	0%	1%[2.3 µM]	i	0%	4%	-5%
Cc1cc(=O)c2c(O)c(O)ccc2o1	1%	-10%	i	-4%	-3%	?
Oc1ccc(N2CCN(C(c3cccnc3)c3nnnn3Cc3ccccc3)CC2)cc1 (configuration not stated)	0%	-9%	i	1%	-7%	13µM*
COC(=O)c1[nH]c2ccc(C)cc2c1NC(=O)Nc1ccccc1OC	2%	0%	i	-2%	-4%	25µM*
NC(=O)SCC(=O)Nc1ccc(Cl)cc1	-2%	·	·	-2%	·	25µM*
CC(=O)[C@]1(O)CC[C@@H]2[C@H]3C[C@@H](C)C4=CC(=O)CC[C@@]4(C)[C@H]3[C@@H](O)C[C@]21C	-1%[15.4 µM]	-1%[11 µM]	i	-1%[15.4 µM]	-10%[11.4 µM]	-12%[11.4 µM]
CC1(C)Cc2c(c(N3CCOCC3)nc3sc(-c4ccc(C(=O)O)o4)c(N)c23)CO1	0%	?	i	11%	-12%	20µM*
O=C(c1ccccc1)N1CCCC(c2nc3c(nnn3Cc3ccccc3)c(=O)[nH]2)C1 (configuration not stated)	-1%	-2%	i	7%	2%	2%
Cc1c(C)n(C)c2ccc(C(=O)NCc3cccs3)cc12	10%	-6%[2.3 µM]	?	7%	0%	10µM*
CN(C)c1ccc(-c2nc(NCc3cccnc3)c3ccccc3n2)cc1	-2%	-9%	i	8%	-6%	20µM*
CCCn1c(-c2ccc(F)cc2)nc2c(NC3CCN(Cc4ccccc4)CC3)nc(C)nc21	0%	-6%	i	0%	-8%	20µM*
CN(C)S(=O)(=O)c1cccc(-c2nnc(SCc3cc(Cl)cc4c3OCOC4)n2N)c1	-2%	-2%	i	1%	-6%	13µM*
CC(C)C1=CC2=CC[C@H]3[C@@](C)(CCC[C@]3(C)C(=O)O)[C@@H]2CC1	·	-1%	i	·	-4%	·
Nc1ccn([C@@H]2O[C@@H](CO)[C@@H](O)[C@H]2O)c(=O)n1	-2%	-10%	i	3%	2%	7%
Cc1ccc([N+](=O)[O-])cc1S(=O)(=O)N(C)C	2%	·	·	-2%	·	25µM*!
CCc1c(C)sc(NC(=O)c2cccs2)c1C(=O)OC(C)C	0%	25µM*	i	1%	-11%	-1%
